The results in this text go back to PubChem BioAssay AID493169 (National Center for Advancing Translational Sciences (NCATS), 2011).

Results filed as inconclusive are left out. Entries that show only a call come without a potency. The source made the active and inactive calls. Calls come from the whole dose curve; as a rule, active = well fitted inhibition curve with a large enough effect; inconclusive = small, poorly fitted or top-dose-only effect; inactive = flat fitted curve, though single readings scatter.
Potency is the fitted concentration of half-maximal effect.

The test is described as follows: CHOP2 Reporter Counterscreen Assay for Inhibitors of Ubiquitin-specific Protease USP2a.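 Note: activated enterokinase alone at 50 pM in a cell-free format rather than USP2a or CHOP2; nearly all actives have a fitted effect of over 55% in size.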 The settings on record: purified enterokinase, fluorogenic substrate, 485/531 nm; series mostly up to 38.3 µM. Put shortly:
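Fluorescence (485/531 nm) read 10 min after adding 25nM reporter substrate to 50 pM activated EK preincubated 30 min RT with compound; Tris pH 8.0/CaCl2/CHAPS buffer. Data normalized to buffer-alone inhibition; concentration-response curves fitted.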
For `O=C(O)CCn1c(C2CCCCC2)nc2ccccc21`, the Potency entry was “inactive”.

As for `CNc1cccccc1=S`, the Potency entry is “inactive”.

For the molecule `C[C@H](CO)N1C[C@H](C)[C@@H](CN(C)S(=O)(=O)c2cccs2)Oc2c(NC(=O)Nc3ccc4c(c3)OCO4)cccc2C1=O`, the Potency entry is “inactive”.

`CCOc1ccc(NC(=O)N(CCCN2CCOCC2)Cc2cccnc2)cc1`: the Potency entry was “inactive”.

On to `NC1=NC2(CCC(c3ccccc3)CC2)n2c(nc3ccccc32)N1` (stereo not given), for which the Potency entry is “inactive”.

`COc1cc(C)c(S(=O)(=O)NCc2ccc3c(c2)OCO3)cc1C`: the Potency result is “inactive”.

Regarding `CC1(C(=O)O)Sc2[nH]c(=O)sc2C2c3ccccc3OC(=O)C21` (stereo not given), the Potency entry is “inactive”.

In the case of `CCOc1ccc2[nH]c(=O)c(CN(Cc3nnnn3Cc3ccco3)C3CCCCC3)cc2c1`, the Potency entry was “inactive”.

In the case of `O=C(COC(=O)c1cccc(S(=O)(=O)N2CCc3ccccc32)c1)NC1CCS(=O)(=O)C1` (stereo not given), the Potency result was “inactive”.

In the case of `CC(/C=N/NC(=O)c1cc(-c2cccs2)[nH]n1)=C\c1ccccc1`, the Potency entry is “inactive”.

With `COc1ccc(-c2csc(N3CCN(C(=O)c4ccco4)CC3)n2)cc1`, the Potency result is “inactive”.

On to `CCOC(=O)c1sc(NC(=O)Nc2ccccc2)cc1C`, for which the Potency entry was “inactive”.

Consider `O=[N+]([O-])c1cc(-c2nnc(Nc3ccccc3)c3ccccc23)ccc1N1CCOCC1`, for which the Potency result was “inactive”.

With `CC1Cc2ccccc2N1C(=O)Cn1c(=O)oc2cc(S(=O)(=O)NC3CCCC3)ccc21` (stereo not given), the Potency result is “inactive”.

For the molecule `COc1cc2c(C(=O)N3CCN(c4cccc(Cl)c4)CC3)cn(CC(C)C)c(=O)c2cc1OC`, the Potency entry is “inactive”.

As to `CC(C)(C)OC(=O)C[C@H]1C/C=C\C[C@H](CC(=O)N(CCO)Cc2ccccc2)C(=O)NC[C@H](c2ccccc2)OC1=O`, the Potency result is “inactive”.

For `COc1ccc(NC(=O)CSc2ncccc2C(=O)OC(C)C)cc1OC`, the Potency result was “inactive”.

As for `CC1(C)CC(=O)C2=C(C1)Oc1ncn(CCCO)c(=N)c1C2c1ccccc1` (stereo not given), the Potency result is “inactive”.

For `COc1ccc(NC(=O)CSc2nc3sc(C)cc3c(=O)n2C)c(OC)c1`, the Potency result was “inactive”.

With `CC(C)c1ccc(NC(=O)C(c2ccc3c(c2)OCO3)N2CCCCC2)cc1` (stereo not given), the Potency entry is “inactive”.

As to `CCC(C)NC(=O)C1CN(S(=O)(=O)c2ccccc2)CCN1S(=O)(=O)c1ccccc1` (stereo not given), the Potency result was “inactive”.

Take `O=[N+]([O-])c1ccc(Sc2nnnn2-c2ccccc2)c(Cl)c1`: the Potency entry is “inactive”.

As for `CCOc1ccc(NC(=O)c2cccc(-n3cnnn3)c2)cc1`, the Potency result was “inactive”.

`CC(=O)c1c(N2CCCC2)[nH]c(-c2ccccc2)nc1=S`: the Potency result was “inactive”.

Regarding `COC(=O)c1[nH]c2cc(OC)ccc2c1N`, the Potency entry is “inactive”.

For the molecule `Cc1cc(=O)oc(C)c1C(=O)NCCc1ccccc1`, the Potency result is “inactive”.

As to `O=C(OCc1ccccc1)C1CCCN1C(=O)c1cccs1` (stereo not given), the Potency result is “inactive”.

As for `Cc1onc(-c2ccccc2)c1C(=O)N1CCN(C)CC1`, the Potency result is “inactive”.

For the molecule `O=C(c1cccc(F)c1)N1CCN(S(=O)(=O)c2ccccc2)CC1`, the Potency result was “inactive”.

In the case of `Cc1cc(N2CCC(C(=O)NC3CC3)CC2)nc(-c2ccccc2)n1`, the Potency result is “inactive”.

`O=C(Nc1cccc(S(=O)(=O)NC2=NCCC2)c1)c1cc(-c2ccco2)nc2ccccc12`: the Potency was 1.78 µM (active).

Consider `COCc1c(C(=O)OCC(=O)c2c(N)n(CC(C)C)c(=O)n(C)c2=O)oc2ccccc12`, for which the Potency entry was “inactive”.

On to `COc1cccc(-c2csc3nnc(SCC(=O)NCc4cccs4)n23)c1`, for which the Potency entry is “inactive”.

As to `Cc1noc(C)c1NC(=O)Nc1ccc2c(c1)C(=O)N([C@H](C)CO)C[C@H](C)[C@@H](CN(C)S(=O)(=O)c1ccccc1)O2`, the Potency entry was “inactive”.

As for `CNC(=O)NC(=O)CSc1ccc(NC(C)=O)cc1`, the Potency entry was “inactive”.

In the case of `O=C1N=c2ccccc2=C1c1sc(Nc2ccc(O)cc2)nc1O`, the Potency was 8.91 µM (active).

As for `CC(=O)COc1ccc2c(-c3ccccc3)cc(=O)oc2c1`, the Potency result is “inactive”.

For `Cc1ccc(C)c(S(=O)(=O)c2c(N)n(/N=C/c3ccco3)c3nc4ccccc4nc23)c1`, the Potency result was “inactive”.

For `Cc1cc(C)n2cc(CSc3nnnn3-c3ccccc3C)nc2n1`, the Potency result was “inactive”.

Take `CCOC(=O)c1c(-c2ccc(C)o2)csc1NC(=O)COC(=O)c1ccc(NC(N)=O)cc1`: the Potency entry is “inactive”.
